Data taken from PubChem BioAssay AID1159580 (chemical genetic matrix, 2015).
Where “and” joins values, the source holds several entries; their conditions need not be identical. Identical values can stand only once. In all, about 5,500 compounds went through this assay and about 2,000 (36%) were called active. About 18% were inconclusive and are not listed. No stated cut-off is given here; in the data, active means normalized growth mostly below about 0.91 (no sharp cut-off); inconclusive means no clear call, values can overlap the other calls; inactive means mostly above about 0.92. Some of the results follow.

Test: chemical genetic growth profiling, strain panel (AID 1159580);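 further: tested at 20 µM; growth read once vehicle control cultures reached saturation at 30 °C; 1 = growth at the plate median or of vehicle wells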
Details: growth OD
[1] = S. cerevisiae deletion strains, locus YAL013W, strain DEP1, stronger effect = lower value
[2] = S. cerevisiae deletion strains, locus YBR229C, strain ROT2, stronger effect = lower value
[3] = S. cerevisiae deletion strains, locus YDL101C, strain DUN1, stronger effect = lower value
[4] = S. cerevisiae deletion strains, locus YDL134C, strain PPH21, stronger effect = lower value
[5] = S. cerevisiae deletion strains, locus YDR150W, strain NUM1, stronger effect = lower value
[6] = S. cerevisiae deletion strains, locus YEL061C, strain CIN8, stronger effect = lower value
[7] = S. cerevisiae deletion strains, locus YGR078C, strain PAC10, stronger effect = lower value
[8] = S. cerevisiae deletion strains, locus YHR030C, strain SLT2, stronger effect = lower value
[9] = S. cerevisiae deletion strains, locus YJR043C, strain POL32, stronger effect = lower value
[10] = S. cerevisiae deletion strains, locus YLR039C, strain RIC1, stronger effect = lower value
[11] = S. cerevisiae deletion strains, locus YLR262C, strain YPT6, stronger effect = lower value
[12] = S. cerevisiae deletion strains, locus YMR263W, strain SAP30, stronger effect = lower value
[13] = S. cerevisiae deletion strains, locus YMR307W, strain GAS1, stronger effect = lower value
[14] = S. cerevisiae deletion strains, locus YNL153C, strain GIM3, stronger effect = lower value
[15] = S. cerevisiae deletion strains, locus YOL006C, strain TOP1, stronger effect = lower value

Measured: normalized growth

O=C1CCC(c2cccs2)=NN1
inactive: [1] 0.979 | [2] 1 | [3] 0.974 | [4] 1 | [5] 0.986 | [6] 0.987 | [7] 0.99 | [8] 1.03 | S. cerevisiae deletion strains, locus YHR087W, strain rtc3, stronger effect = lower value 0.999 | [9] 1 | S. cerevisiae deletion strains, locus YJR075W, strain HOC1, stronger effect = lower value 1.01 | [10] 0.993 | S. cerevisiae deletion strains, locus YLR058C, strain SHM2 (second series), stronger effect = lower value 1 | S. cerevisiae deletion strains, locus YLR085C, strain ARP6, stronger effect = lower value 0.998 | [11] 1.02 | S. cerevisiae deletion strains, locus YML094W, strain GIM5, stronger effect = lower value 1 | S. cerevisiae deletion strains, locus YMR219W, strain ESC1, stronger effect = lower value 0.997 | [12] 1.03 | [13] 1.09 | [14] 0.998 | S. cerevisiae deletion strains, locus YNL298W, strain CLA4 (second series), stronger effect = lower value 1.01 | S. cerevisiae deletion strains, locus YNL322C, strain KRE1, stronger effect = lower value 0.985 | S. cerevisiae deletion strains, locus YNR030W, strain Alg12, stronger effect = lower value 1 | [15] 0.99 | S. cerevisiae deletion strains, locus YPL055C, strain LGE1, stronger effect = lower value 1.01 | S. cerevisiae deletion strains, locus YPL241C, strain CIN2, stronger effect = lower value 1.05 | S. cerevisiae deletion strains, locus YPR135W, strain CTF4, stronger effect = lower value 0.901

CC1(C)O[C@@H]2CC3C4CCC5=CC(=O)CCC5(C)C4(F)C(O)CC3(C)[C@]2(C(=O)CCl)O1 (stereo partly drawn)
inactive: [1] 0.996 | S. cerevisiae deletion strains, locus YBR021W, strain FUR4, stronger effect = lower value 1.04 | [2] 1 | S. cerevisiae deletion strains, locus YCL029C, strain bik1, stronger effect = lower value 1 | S. cerevisiae deletion strains, locus YDL035C, strain GPR1, stronger effect = lower value 0.979 | S. cerevisiae deletion strains, locus YDL074C, strain BRE1, stronger effect = lower value 1.02 | [3] 0.994 | [4] 0.994 | S. cerevisiae deletion strains, locus YDL185W, strain tfp1, stronger effect = lower value 0.967 | S. cerevisiae deletion strains, locus YDL192W, strain arf1, stronger effect = lower value 0.986 | S. cerevisiae deletion strains, locus YDR101C, strain arx1, stronger effect = lower value 1.03 | [5] 0.981 | S. cerevisiae deletion strains, locus YDR162C, strain NBP2, stronger effect = lower value 0.963 | S. cerevisiae deletion strains, locus YDR318W, strain mcm21, stronger effect = lower value 0.979 | S. cerevisiae deletion strains, locus YDR388W, stronger effect = lower value 0.996 | S. cerevisiae deletion strains, locus YDR502C, strain sam2, stronger effect = lower value 0.99 | [6] 0.998 | S. cerevisiae deletion strains, locus YER110C, stronger effect = lower value 0.975 | S. cerevisiae deletion strains, locus YER155C, strain BEM2, stronger effect = lower value 1.01 | S. cerevisiae deletion strains, locus YER167W, strain BCK2, stronger effect = lower value 0.994 | S. cerevisiae deletion strains, locus YGL078C, strain dbp3, stronger effect = lower value 0.993 | S. cerevisiae deletion strains, locus YGL086W, strain mad1, stronger effect = lower value 1.01 | S. cerevisiae deletion strains, locus YGL248W, strain PDE1, stronger effect = lower value 1 | [7] 1.01 | S. cerevisiae deletion strains, locus YGR135W, strain pre9, stronger effect = lower value 0.973 | S. cerevisiae deletion strains, locus YGR252W, strain gcn5, stronger effect = lower value 1.02 | [8] 0.985 and 1 | S. cerevisiae deletion strains, locus YHR079C, strain IRE1 (second series), stronger effect = lower value 0.992 | S. cerevisiae deletion strains, locus YHR079C, strain IRE1, stronger effect = lower value 1 | S. cerevisiae deletion strains, locus YHR094C, strain hxt1, stronger effect = lower value 0.998 | S. cerevisiae deletion strains, locus YHR129C, strain ARP1, stronger effect = lower value 0.996 | S. cerevisiae deletion strains, locus YHR200W, strain rpn10, stronger effect = lower value 0.988 | S. cerevisiae deletion strains, locus YIL066C, strain RNR3, stronger effect = lower value 1 | S. cerevisiae deletion strains, locus YIL073C, strain SPO22, stronger effect = lower value 0.889 | S. cerevisiae deletion strains, locus YIL125W, strain kgd1, stronger effect = lower value 1.01 | S. cerevisiae deletion strains, locus YIR030C, strain dcg1, stronger effect = lower value 0.983 | S. cerevisiae deletion strains, locus YJL095W, strain BCK1, stronger effect = lower value 1.03 and 1.02 | S. cerevisiae deletion strains, locus YJL134W, strain LCB3, stronger effect = lower value 0.989 | S. cerevisiae deletion strains, locus YJL168C, strain set2, stronger effect = lower value 1 | S. cerevisiae deletion strains, locus YJL187C, strain SWE1 (second series), stronger effect = lower value 1.01 | [9] 1.01 | S. cerevisiae deletion strains, locus YJR066W, strain TOR1, stronger effect = lower value 0.972 | S. cerevisiae deletion strains, locus YKL009W, strain mrt4, stronger effect = lower value 0.956 | S. cerevisiae deletion strains, locus YKL068W, stronger effect = lower value 0.98 | S. cerevisiae deletion strains, locus YKL085W, strain MDH1 (second series), stronger effect = lower value 0.975 | S. cerevisiae deletion strains, locus YKL085W, strain MDH1, stronger effect = lower value 0.975 | S. cerevisiae deletion strains, locus YKL190W, strain CNB1, stronger effect = lower value 0.977 | S. cerevisiae deletion strains, locus YKR001C, strain vps1, stronger effect = lower value 1.01 | [10] 0.938 | S. cerevisiae deletion strains, locus YLR058C, strain SHM2, stronger effect = lower value 0.991 | S. cerevisiae deletion strains, locus YLR102C, strain apc9, stronger effect = lower value 0.995 | S. cerevisiae deletion strains, locus YLR113W, strain HOG1, stronger effect = lower value 1.04 | [11] 0.942 | S. cerevisiae deletion strains, locus YLR268W, strain sec22, stronger effect = lower value 0.99 | S. cerevisiae deletion strains, locus YLR330W, strain CHS5, stronger effect = lower value 0.996 | S. cerevisiae deletion strains, locus YLR342W, strain FKS1 (second series), stronger effect = lower value 1.01 | S. cerevisiae deletion strains, locus YLR371W, strain rom2, stronger effect = lower value 1 | S. cerevisiae deletion strains, locus YLR418C, strain cdc73, stronger effect = lower value 0.944 | S. cerevisiae deletion strains, locus YML016C, strain PPZ1, stronger effect = lower value 1 | S. cerevisiae deletion strains, locus YML032C, strain rad52, stronger effect = lower value 1.01 | S. cerevisiae deletion strains, locus YML124C, strain tub3, stronger effect = lower value 1 | S. cerevisiae deletion strains, locus YMR078C, strain ctf18, stronger effect = lower value 0.99 | S. cerevisiae deletion strains, locus YMR223W, strain ubp8, stronger effect = lower value 0.97 | [12] 1 | [13] 1.01 | S. cerevisiae deletion strains, locus YNL067W, strain RPL9B, stronger effect = lower value 1.02 | [14] 1.06 | S. cerevisiae deletion strains, locus YNL183C, strain NPR1, stronger effect = lower value 0.972 | S. cerevisiae deletion strains, locus YNL233W, strain BNI4, stronger effect = lower value 1.04 | S. cerevisiae deletion strains, locus YNL250W, strain rad50, stronger effect = lower value 0.987 | S. cerevisiae deletion strains, locus YNL271C, strain bni1, stronger effect = lower value 0.986 | S. cerevisiae deletion strains, locus YNL298W, strain CLA4, stronger effect = lower value 0.994 | S. cerevisiae deletion strains, locus YNL307C, strain MCK1, stronger effect = lower value 0.995 | S. cerevisiae deletion strains, locus YNR052C, strain pop2, stronger effect = lower value 0.985 | [15] 1.01 | S. cerevisiae deletion strains, locus YOL012C, strain htz1 0.917 | S. cerevisiae deletion strains, locus YOL147C, strain pex11, stronger effect = lower value 0.996 | S. cerevisiae deletion strains, locus YOR061W, strain CKA2, stronger effect = lower value 0.994 | S. cerevisiae deletion strains, locus YOR069W, strain VPS5, stronger effect = lower value 0.99 | S. cerevisiae deletion strains, locus YOR136W, strain idh2, stronger effect = lower value 0.995 | S. cerevisiae deletion strains, locus YOR144C, strain elg1, stronger effect = lower value 1.01 | S. cerevisiae deletion strains, locus YOR184W, strain ser1, stronger effect = lower value 0.958 | S. cerevisiae deletion strains, locus YOR231W, strain MKK1, stronger effect = lower value 1.02 | S. cerevisiae deletion strains, locus YOR316C, strain cot1, stronger effect = lower value 0.983 | S. cerevisiae deletion strains, locus YPL256C, strain CLN2, stronger effect = lower value 0.989 | S. cerevisiae deletion strains, locus YPR119W, strain clb2, stronger effect = lower value 0.997 | S. cerevisiae deletion strains, locus YPR141C, strain kar3, stronger effect = lower value 0.99 | S. cerevisiae deletion strains, locus YPR163C, strain tif3, stronger effect = lower value 0.993 | S. cerevisiae deletion strains, locus YPR167C, strain met16, stronger effect = lower value 0.984 | S. cerevisiae deletion strains, strain wtn01, stronger effect = lower value 0.987 | S. cerevisiae strains, strain wild type, stronger effect = lower value 0.994
